PubChem BioAssay (NCI)
Compounds without any hit were thinned out: in the full panel of roughly 83,000, 20% have a hit.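 Single-concentration screen, 48 h exposure, 96-well plates. Endpoint: percent growth. Below 10 = active.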 Values without a mark were called inactive. Active and inactive are the calls of the source.

The molecules below were run on NCI/ADR-RES ovarian (assay: NCI-60 one-dose screen, 48 h (100 = growth as untreated, 0 = no growth, -100 = all killed)). Settings: 10 µM unless noted.
Experimental: Growth inhibition of the NCI/ADR-RES human […] tumor cell line is measured as a screen for anti-cancer activity. Cells are grown in 96 well plates and exposed to the test compound for 48 hours. Compounds are tested at a single concentration, which is 10^-5 M for most compounds. The reported endpoint is percent growth (GI% or GIPRCNT), where numbers from 0 - 100% represent growth inhibition, and numbers from -100% - 0 represent cell death. For example, a value of 40 represents 60% growth inhibition. A value of 0 means no net growth occurred over the course of the experiment. A value of -40 indicates 40% of cells at the beginning of the experiment died by the end of the experiment. A value of -100 means all cells are dead at the end of the experiment.
NCI-60 Human Tumor Cell Lines Screen was performed using the standard one-dose NCI protocol, which is described in more detail at https://dtp.cancer.gov/discovery_development/nci-60/default.htm.
Compounds with GIPRCNT values below 10 were considered active. Activity score was based on GIPRCNT using the following formula: […]
Score is 0 for GIPRCNT values of 100 or above, 50 for GIPRCNT values of 0, and 100 for GIPRCNT values of -100.

Structure (SMILES)	growth
Cc1cc2c(C(=O)NCC#N)cccc2n1-c1nc2c(c(NCc3ccccc3)n1)CCCC2	1.16% (active)
C=C1C(=O)O[C@H]2[C@H]1CC/C(COC(=O)NCc1c[nH]c3ccc(Br)cc13)=C\CC[C@@]1(C)O[C@@H]21	43.5%
Cc1ccc(NS(=O)(=O)c2ccc(-c3cnc(C4CC4)o3)cc2)cc1C(F)(F)F	43.3%
Cc1cccc(C)c1N=c1oc2ccc(Cl)cc2nc1-c1ccccc1O	86.4%
O=C1Nc2ccccc2/C1=C\c1c(-c2ccccc2)nc2ccccn12	-11.1% (active)
O=C1Nc2cc(Cl)ccc2/C1=C\c1c(-c2ccc(F)cc2)nc2ccccn12	-27.6% (active)
Cc1cc2nc3c4cccc(O)c4n(CCN(C)C)c3nc2cc1C	32.3%
Brc1ccc(Nc2csc(-c3ccccn3)n2)cc1	93.5%
COc1ccc(/C=N/NC(=O)c2cnn3c2NC(c2ccccc2)C3)cc1OC (stereo not given)	85.5%
Cc1ccc(C(=O)/C(=C\c2ccc([N+](=O)[O-])cc2)S(=O)Cc2ccc(F)cc2)cc1 (stereo not given)	26.8%
COc1cc2c(=O)n(CCN(C)C)c3c4cc5c(cc4ccc3c2cc1OC)OCO5	2.87% (active)
Cc1nc2sccn2c1-c1cn2ccsc2n1	98%
C/C(=N\Nc1cc(C)nc2ccc(Br)cc12)c1ccc([N+](=O)[O-])cc1	81.1%
CNC(=O)c1cccc(Cn2nc(C)c(NC(=O)c3ccc(COc4ccc(C(F)(F)F)cc4C)cc3)c2C)c1	35.4%
COC(=O)CNC(=O)[C@]12CCC(C)(C)C[C@H]1C1=CC[C@@H]3[C@@]4(C)Cc5c([nH]c6ccccc56)C(C)(C)[C@@H]4CC[C@@]3(C)[C@]1(C)CC2	89.6%
COc1cc(-c2n/c(=C\c3c(O)[nH]c4ccc(Cl)cc34)cc3c2=Nc2ccccc2-3)ccc1F	47%
O=S(=O)(NCCCNc1nccc(-c2c(-c3cccc(F)c3)nc3sccn23)n1)c1cccc2ccccc12	47.1%
Cc1ncc(C(=O)Nc2ccc(CN3CCN(C)CC3)c(C(F)(F)F)c2)cc1C#Cc1cnc(N)cc1C#N	-46.8% (active)
COc1cc2c3c(c4c5ccccc5[nH]c4c2c(OC)c1OC)C(=O)N(CCN1CCOCC1)C3=O	45.8%
CC(C)c1ccc(Nc2ccc3c(OCCCN4CCN(C)CC4)cccc3n2)cc1	82%

Structure (SMILES)	growth
Cc1cc(C)c(S(=O)(=O)Oc2ccccc2[N+](=O)[O-])c(C)c1	8.3% (active)
Cc1c(C)c([N+](=O)[O-])c(C)c([N+](=O)[O-])c1C	108%
CCCCCN1C=C/C(=C\C(=O)n2ccc3ccccc32)c2ccccc21	94.3%
O=C(Nc1ccccc1C(=O)N/N=C(\c1ccccc1)c1ccccn1)c1ccc(F)cc1	9.79% (active)
COc1cc(OC)cc(C(=O)C[n+]2cccc3cc[nH]c32)c1	101%
COc1ccc(/C=C2\Oc3cc(OCCCN4CCCCC4)ccc3C2=O)cc1OC	97.1%
CNCCn1c(=O)c2cc(OC)c(OC)cc2c2ccc3cc4c(cc3c21)OCO4	4.99% (active)
Nc1ccccc1NC(=O)c1ccc(-n2nc(-c3ccccc3)c3ccccc32)cc1	54%
CCCCCCNC(=O)Oc1ccc(/C(=C(\C)c2ccccc2)c2ccc(OCCN3CCCCC3)cc2)cc1	63.1%
C[C@H]1[C@H](C)CC[C@]2(C(=O)Nc3ccc4ncccc4c3)CC[C@]3(C)C(=CC[C@@H]4[C@@]5(C)CCCNC(C)(C)[C@@H]5CC[C@]43C)[C@H]12	-48.6% (active)
COc1ccc(-c2nc(S(=O)(=O)c3ccccc3)c(S(=O)CC(=O)N3CCC(C)CC3)o2)cc1 (stereo not given)	59.7%
COc1ccc(/C=C/c2nc(Nc3ccc(S(=O)(=O)NC(C)=O)cc3)c3ccccc3n2)cc1	85.9%
CCCCOc1ccc(/C(C)=N/Nc2cc(C)nc3ccc(Br)cc23)cc1	99.2%
COc1cccc(-c2nc3occn3c2-c2ccnc(NCCNS(=O)(=O)c3cccc4ccccc34)n2)c1	98.8%
CN(C)c1ccc(C2C(C#N)=C(/N=C/c3ccccc3)Oc3c2ccc2ccccc32)cc1 (stereo not given)	54.4%
CC(=O)[C@@H]1CC[C@]2(CO)CC[C@]3(C)[C@H](CC[C@@H]4[C@@]5(C)CCCNC(C)(C)[C@@H]5CC[C@]43C)[C@@H]12	96.4%
N#Cc1c(-c2ccccc2)nc2c(c(-c3ccccc3)nn2-c2ccccc2)c1-c1ccc(O)cc1	70.5%
COc1cc(/C(C)=C(\c2ccc(Cl)cc2)c2ccc(OCCN(C)C)cc2)ccc1F	69.4%
Oc1ccc(C2c3ccccc3Oc3ccccc32)c2cccnc12	7.48% (active)
CCSCC1CC(O)(c2ccccc2)CC(c2ccc(F)cc2)O1 (stereo not given)	24.6%
